Reference: the supplement of paper PMC10849652
The full data set covers some 8,800 targets. This sample favours those with a hit. About 0.5% of all pairs of compound and target were hits.

Key:
Test in all cases: log2 fold change, soluble protein after heating vs DMSO (PISA); higher = thermal stabilisation; K562 lysate, 10 uM; active = over 0.2 and 3.5 SD of the protein, either way, in both replicates (recomputed)
alvocidib = compound: CN1CC[C@H](c2c(O)cc(O)c3c(=O)cc(-c4ccccc4Cl)oc23)[C@H](O)C1 [alvocidib]
Outline: (§1)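 Pellets of K562 cells were dounce-homogenised in PBS pH 7.4 with 1 mM MgCl2, and the crude extract was held at 1 mg/mL protein for a 30 min treatment with 10 μM compound. Aliquots were heated for 3 min over 48°C-58°C and pooled before NP-40 was added to 0.5% at 4°C. The supernatant from 21,000xg for 90 min was quantified by TMTpro 16plex LC-MS/MS with channel sums equalised. Values are reported from duplicates as log-two fold change in thermal stability relative to solvent controls.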

Tubastatin A = compound: CN1CCc2c(c3ccccc3n2Cc2ccc(C(=O)NO)cc2)C1 [Tubastatin A]
Outline: as §1

[1] = compound: CNC(=O)C1=CC=CC=C1NC2=NC(=NC=C2Cl)NC3=C(C=C(C=C3)N4CCOCC4)OC
Outline: as §1

defactinib = compound: CNC(=O)c1ccc(Nc2ncc(C(F)(F)F)c(NCc3nccnc3N(C)S(C)(=O)=O)n2)cc1 [defactinib]
Outline: as §1

[2] = compound: CNc1nc(-c2ccc3c(N)n[nH]c3c2)cc(N2C[C@@H](C(=O)NC3CCCCC3)CC[C@H]2C)n1
Outline: as §1

encorafenib = compound: COC(=O)N[C@@H](C)CNc1nccc(-c2cn(C(C)C)nc2-c2cc(Cl)cc(NS(C)(=O)=O)c2F)n1 [encorafenib]
Outline: as §1

[3] = compound: COC(=O)[C@H](CCSC)NC(=O)C1=C(C=C(C=C1)NC[C@H](CS)N)C2=CC=CC=C2
Outline: as §1

alisertib = compound: COc1cc(Nc2ncc3c(n2)-c2ccc(Cl)cc2C(c2c(F)cccc2OC)=NC3)ccc1C(=O)O [alisertib]
Outline: as §1

[4] = compound: COc1cc2nc(-c3cc(F)ccc3O)nc(N[C@@H]3CNC[C@H]3C(C)(C)O)c2cc1OC
Outline: as §1

gefitinib = compound: COc1cc2ncnc(Nc3ccc(F)c(Cl)c3)c2cc1OCCCN1CCOCC1 [gefitinib]
Outline: as §1

Measured: log2 fold change

ANKRD30B (UniProt Q9BXX2)
inactive: alvocidib -0.307 | Tubastatin A 0.007 | [1] -0.01 | defactinib -0.155 | [2] 0.284 | encorafenib -0.113 | [3] 0.164 | alisertib -0.002 | [4] -0.067 | gefitinib -0.036

ANP32A (UniProt P39687)
inactive: alvocidib -0.039 | Tubastatin A 0.027 | [1] -0.006 | defactinib 0.016 | [2] -0.056 | encorafenib -0.024 | [3] -0.048 | alisertib 0.018 | [4] -0.014 | gefitinib -0.007

ARAF (UniProt P10398)
UniProt P10398, sequence (P10398 whole entry, looked up): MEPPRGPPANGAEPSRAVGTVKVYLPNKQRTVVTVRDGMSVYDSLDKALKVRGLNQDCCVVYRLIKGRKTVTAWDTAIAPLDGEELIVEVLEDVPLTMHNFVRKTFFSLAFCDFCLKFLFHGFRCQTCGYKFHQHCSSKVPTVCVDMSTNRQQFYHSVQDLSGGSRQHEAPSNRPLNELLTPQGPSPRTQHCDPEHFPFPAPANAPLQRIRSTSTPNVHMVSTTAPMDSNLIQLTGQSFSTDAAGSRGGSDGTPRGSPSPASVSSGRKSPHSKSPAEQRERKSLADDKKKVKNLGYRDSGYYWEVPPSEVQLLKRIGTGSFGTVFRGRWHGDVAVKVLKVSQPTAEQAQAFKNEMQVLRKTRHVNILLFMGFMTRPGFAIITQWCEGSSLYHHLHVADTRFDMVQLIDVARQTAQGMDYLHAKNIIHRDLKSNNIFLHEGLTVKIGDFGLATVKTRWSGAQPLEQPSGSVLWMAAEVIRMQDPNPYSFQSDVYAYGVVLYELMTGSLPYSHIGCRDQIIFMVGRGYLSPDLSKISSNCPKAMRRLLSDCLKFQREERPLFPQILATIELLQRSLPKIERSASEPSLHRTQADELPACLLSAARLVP
inactive: alvocidib 0.036 | Tubastatin A -0.08 | [1] 0.019 | defactinib -0.039 | [2] -0.105 | [3] 0.093 | alisertib -0.048 | [4] 0.007 | gefitinib 0.019
active: encorafenib 0.307

ANKRD54 (UniProt Q6NXT1)
inactive: alvocidib -0.019 | Tubastatin A -0.095 | [1] 0.121 | defactinib 0.022 | [2] 0.042 | encorafenib 0.082 | [3] -0.147 | alisertib 0.006 | [4] -0.011 | gefitinib 0.002

ABL2 (UniProt P42684)
UniProt P42684, sequence (P42684 whole entry, looked up): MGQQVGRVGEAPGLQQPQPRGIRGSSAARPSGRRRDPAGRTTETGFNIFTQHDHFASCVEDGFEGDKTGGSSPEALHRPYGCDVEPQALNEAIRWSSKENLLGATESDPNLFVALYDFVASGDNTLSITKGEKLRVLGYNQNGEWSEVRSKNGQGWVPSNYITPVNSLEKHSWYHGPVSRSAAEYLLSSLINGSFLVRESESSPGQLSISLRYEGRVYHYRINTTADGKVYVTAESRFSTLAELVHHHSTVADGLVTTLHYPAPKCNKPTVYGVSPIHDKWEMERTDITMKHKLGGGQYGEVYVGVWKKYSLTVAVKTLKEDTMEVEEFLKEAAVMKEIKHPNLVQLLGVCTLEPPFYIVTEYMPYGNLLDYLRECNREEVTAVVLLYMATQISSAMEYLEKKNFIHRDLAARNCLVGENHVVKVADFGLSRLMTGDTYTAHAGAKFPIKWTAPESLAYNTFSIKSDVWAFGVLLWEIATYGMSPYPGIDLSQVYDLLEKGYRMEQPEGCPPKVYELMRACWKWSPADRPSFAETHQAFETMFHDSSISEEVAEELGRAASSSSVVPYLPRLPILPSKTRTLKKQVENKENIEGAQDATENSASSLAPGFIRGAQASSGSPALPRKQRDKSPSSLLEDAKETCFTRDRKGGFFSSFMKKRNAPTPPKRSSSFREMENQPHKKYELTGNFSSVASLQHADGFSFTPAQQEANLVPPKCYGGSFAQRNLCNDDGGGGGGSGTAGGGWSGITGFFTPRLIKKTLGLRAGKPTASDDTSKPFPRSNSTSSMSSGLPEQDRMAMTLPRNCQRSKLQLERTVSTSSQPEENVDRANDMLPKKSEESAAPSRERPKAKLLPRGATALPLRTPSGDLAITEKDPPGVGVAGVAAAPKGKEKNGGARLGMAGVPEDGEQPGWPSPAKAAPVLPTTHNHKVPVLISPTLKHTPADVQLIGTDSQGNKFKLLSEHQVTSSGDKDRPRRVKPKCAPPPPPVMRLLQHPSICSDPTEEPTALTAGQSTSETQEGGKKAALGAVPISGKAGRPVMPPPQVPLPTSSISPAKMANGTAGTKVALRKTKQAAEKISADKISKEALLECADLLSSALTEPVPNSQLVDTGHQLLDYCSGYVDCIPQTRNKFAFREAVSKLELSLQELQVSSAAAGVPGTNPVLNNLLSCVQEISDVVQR
inactive: alvocidib 0.007 | Tubastatin A -0.04 | [1] 0.082 | defactinib 0.066 | [2] -0.108 | encorafenib 0.092 | [3] -0.068 | alisertib -0.123 | [4] -0.009 | gefitinib -0.176

ALKBH4 (UniProt Q9NXW9)
inactive: alvocidib 0.029 | Tubastatin A -0.093 | [1] -0.003 | defactinib 0.166 | [2] 0.026 | encorafenib 0.053 | [3] -0.02 | alisertib 0.019 | [4] -0.03 | gefitinib 0.044

AIMP2 (UniProt Q13155)
UniProt Q13155, sequence (Q13155 whole entry, looked up): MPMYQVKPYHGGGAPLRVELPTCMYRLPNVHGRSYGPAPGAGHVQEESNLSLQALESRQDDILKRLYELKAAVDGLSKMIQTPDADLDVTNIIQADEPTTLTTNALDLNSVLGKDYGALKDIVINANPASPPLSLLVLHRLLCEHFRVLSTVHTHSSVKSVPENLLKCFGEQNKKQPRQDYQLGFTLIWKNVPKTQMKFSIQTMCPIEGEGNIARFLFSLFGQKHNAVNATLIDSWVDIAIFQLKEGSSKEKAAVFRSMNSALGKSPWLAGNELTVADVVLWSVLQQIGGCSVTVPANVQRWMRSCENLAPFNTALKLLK
inactive: alvocidib 0.037 | Tubastatin A -0.11 | [1] 0.006 | defactinib -0.01 | [2] -0.007 | encorafenib -0.02 | [3] 0.093 | alisertib 0.011 | [4] -0.028 | gefitinib -0.088

ANXA1 (UniProt P04083)
inactive: alvocidib -0.025 | Tubastatin A -0.005 | [1] -0.021 | defactinib -0.007 | [2] -0.055 | encorafenib -0.021 | [3] 0.028 | alisertib 0.001 | [4] 0.008 | gefitinib -0.012

ASPH (UniProt Q12797)
UniProt Q12797, sequence (Q12797 whole entry, looked up): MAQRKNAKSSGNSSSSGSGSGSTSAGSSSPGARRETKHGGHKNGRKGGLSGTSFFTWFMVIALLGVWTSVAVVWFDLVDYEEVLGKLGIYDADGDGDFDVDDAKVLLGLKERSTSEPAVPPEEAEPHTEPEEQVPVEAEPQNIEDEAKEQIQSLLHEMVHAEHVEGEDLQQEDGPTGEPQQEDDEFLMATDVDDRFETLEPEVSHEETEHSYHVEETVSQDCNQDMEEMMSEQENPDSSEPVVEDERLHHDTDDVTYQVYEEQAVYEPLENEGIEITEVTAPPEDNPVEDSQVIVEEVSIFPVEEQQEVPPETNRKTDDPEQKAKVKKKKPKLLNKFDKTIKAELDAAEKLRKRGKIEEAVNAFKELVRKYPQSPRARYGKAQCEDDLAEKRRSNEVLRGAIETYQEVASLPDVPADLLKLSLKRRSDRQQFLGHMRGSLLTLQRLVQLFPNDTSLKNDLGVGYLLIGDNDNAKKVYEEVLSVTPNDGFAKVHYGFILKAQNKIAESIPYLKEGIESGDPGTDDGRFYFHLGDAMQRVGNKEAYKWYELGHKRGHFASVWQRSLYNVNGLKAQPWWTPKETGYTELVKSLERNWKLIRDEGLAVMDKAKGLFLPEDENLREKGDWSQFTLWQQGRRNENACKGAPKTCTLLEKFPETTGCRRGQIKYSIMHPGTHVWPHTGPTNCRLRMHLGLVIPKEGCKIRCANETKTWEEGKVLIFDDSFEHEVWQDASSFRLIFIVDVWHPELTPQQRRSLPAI
inactive: alvocidib -0.012 | Tubastatin A 0.018 | [1] -0.01 | defactinib 0.023 | [2] -0.006 | encorafenib 0.018 | [3] -0.047 | alisertib 0.042 | [4] -0.025 | gefitinib -0.041

ARAP1 (UniProt Q96P48)
UniProt Q96P48, sequence (Q96P48 whole entry, looked up): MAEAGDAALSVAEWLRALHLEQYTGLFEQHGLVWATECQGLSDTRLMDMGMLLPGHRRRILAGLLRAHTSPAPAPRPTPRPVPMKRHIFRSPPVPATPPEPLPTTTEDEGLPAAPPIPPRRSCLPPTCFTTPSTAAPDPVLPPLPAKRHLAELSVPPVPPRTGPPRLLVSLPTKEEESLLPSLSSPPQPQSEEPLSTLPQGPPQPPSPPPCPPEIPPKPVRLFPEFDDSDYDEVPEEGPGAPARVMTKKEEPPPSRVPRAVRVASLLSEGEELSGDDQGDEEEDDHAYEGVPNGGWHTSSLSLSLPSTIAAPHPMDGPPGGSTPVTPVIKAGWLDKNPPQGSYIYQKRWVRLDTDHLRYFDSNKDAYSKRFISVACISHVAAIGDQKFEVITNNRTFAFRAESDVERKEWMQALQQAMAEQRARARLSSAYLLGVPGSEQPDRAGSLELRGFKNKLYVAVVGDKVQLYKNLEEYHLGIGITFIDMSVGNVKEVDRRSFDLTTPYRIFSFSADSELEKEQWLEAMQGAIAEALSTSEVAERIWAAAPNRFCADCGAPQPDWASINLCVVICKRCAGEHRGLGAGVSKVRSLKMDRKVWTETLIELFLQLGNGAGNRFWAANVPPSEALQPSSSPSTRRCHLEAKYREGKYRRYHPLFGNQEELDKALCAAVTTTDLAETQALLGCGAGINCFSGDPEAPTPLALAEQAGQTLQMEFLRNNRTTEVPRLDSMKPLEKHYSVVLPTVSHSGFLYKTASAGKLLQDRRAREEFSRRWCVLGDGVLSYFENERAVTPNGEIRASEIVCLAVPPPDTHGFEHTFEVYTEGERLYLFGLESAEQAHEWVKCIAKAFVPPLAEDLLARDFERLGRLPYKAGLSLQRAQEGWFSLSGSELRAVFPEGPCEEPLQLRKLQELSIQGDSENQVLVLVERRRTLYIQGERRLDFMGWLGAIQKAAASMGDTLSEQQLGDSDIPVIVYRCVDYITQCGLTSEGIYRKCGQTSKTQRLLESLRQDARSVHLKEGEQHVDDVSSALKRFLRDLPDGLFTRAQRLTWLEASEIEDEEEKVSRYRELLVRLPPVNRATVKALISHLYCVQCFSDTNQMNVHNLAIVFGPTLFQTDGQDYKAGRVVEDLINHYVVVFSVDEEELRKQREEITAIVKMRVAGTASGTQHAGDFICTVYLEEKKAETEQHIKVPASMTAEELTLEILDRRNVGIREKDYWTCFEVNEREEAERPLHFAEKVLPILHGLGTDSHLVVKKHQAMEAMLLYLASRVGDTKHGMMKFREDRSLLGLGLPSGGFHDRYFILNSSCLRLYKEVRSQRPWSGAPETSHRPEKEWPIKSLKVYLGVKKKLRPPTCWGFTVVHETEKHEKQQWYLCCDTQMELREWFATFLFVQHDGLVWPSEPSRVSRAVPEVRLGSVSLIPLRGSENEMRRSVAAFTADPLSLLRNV
inactive: alvocidib -0.027 | Tubastatin A -0.135 | [1] 0.033 | defactinib 0.075 | [2] 0.017 | encorafenib 0.06 | [3] 0.078 | alisertib 0.015 | [4] 0.003 | gefitinib 0.041

AP1G2 (UniProt O75843)
inactive: alvocidib 0.04 | Tubastatin A -0.099 | [1] 0.068 | defactinib -0.006 | [2] 0.036 | encorafenib -0.03 | [3] -0.015 | alisertib 0.037 | [4] 0.056 | gefitinib 0.03

ABCF3 (UniProt Q9NUQ8)
UniProt Q9NUQ8, sequence (Q9NUQ8 whole entry, looked up): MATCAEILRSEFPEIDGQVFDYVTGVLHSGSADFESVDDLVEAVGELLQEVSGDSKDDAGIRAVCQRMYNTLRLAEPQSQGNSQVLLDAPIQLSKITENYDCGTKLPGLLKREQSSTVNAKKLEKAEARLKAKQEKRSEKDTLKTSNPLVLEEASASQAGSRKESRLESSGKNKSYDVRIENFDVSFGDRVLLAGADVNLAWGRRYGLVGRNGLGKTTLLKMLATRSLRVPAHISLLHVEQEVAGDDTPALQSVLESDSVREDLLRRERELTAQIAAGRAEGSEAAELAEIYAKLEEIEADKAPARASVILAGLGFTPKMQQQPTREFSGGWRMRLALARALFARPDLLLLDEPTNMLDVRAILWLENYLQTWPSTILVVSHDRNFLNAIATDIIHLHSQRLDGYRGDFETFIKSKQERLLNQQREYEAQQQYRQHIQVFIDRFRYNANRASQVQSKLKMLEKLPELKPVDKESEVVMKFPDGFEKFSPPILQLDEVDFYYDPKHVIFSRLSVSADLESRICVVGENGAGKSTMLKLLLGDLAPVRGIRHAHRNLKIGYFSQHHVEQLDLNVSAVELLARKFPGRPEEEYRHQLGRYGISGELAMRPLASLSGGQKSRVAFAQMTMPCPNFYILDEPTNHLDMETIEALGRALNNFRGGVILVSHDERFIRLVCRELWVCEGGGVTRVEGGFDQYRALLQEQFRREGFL
inactive: alvocidib 0.013 | Tubastatin A -0.172 | [1] 0.029 | defactinib -0.01 | [2] -0.01 | encorafenib -0.031 | [3] 0.11 | alisertib 0.004 | [4] -0.003 | gefitinib -0.006

ANXA11 (UniProt P50995)
inactive: alvocidib -0.025 | Tubastatin A 0.017 | [1] 0.009 | defactinib -0.012 | [2] -0.019 | encorafenib -0.004 | [3] 0.027 | alisertib 0.015 | [4] -0.015 | gefitinib -0.014

ABCF2 isoform 2 (UniProt Q9UG63)
inactive: alvocidib 0.004 | Tubastatin A -0.169 | [1] -0.001 | defactinib -0.039 | [2] 0.005 | encorafenib -0.005 | [3] 0.08 | alisertib 0.014 | [4] 0.025 | gefitinib -0.02
